Screening results: PubChem, National Center for Advancing Translational Sciences (NCATS)
A549 viability – Nrf2 qHTS screen for inhibitors: counterscreen for cytotoxicity. A549 ARE-Fluc cells, CellTiter-Fluor viability, 18-24 h. Potency, µM (doses to about 46 µM), for the others: at the highest dose activity change, negative = cytotoxicity, most hits filed as inhibitors. 390,000 compounds, 0.16% hits. AID 504648, 2011; note: potency is the fitted concentration of half-maximal effect; % is set by controls: 0 for no effect and ±100 for the full control effect
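A549 ARE_Fluc cells in 5% FBS OPTI-MEM were exposed to compounds in concentration-response for 18-24 h at 37 deg C. Viability was read by CellTiter-Fluor fluorescence (Ex 405/Em 525) after 30 min, before the luciferase read.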
LDHA block – qHTS assay for inhibitors of human lactate dehydrogenase | purified LDHA, NADH/diaphorase-resazurin fluorescence; active compounds read low | 480,000 compounds, 0.15% hits | activity change, % (values are at about 110 or 230 µM) | AID 1347041, 2019; in the data active = activity change below about -30%; inconclusive = mostly about -25% to -30%;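 note: plate controls were DMSO wells for no effect and wells without enzyme for full effect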
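Remaining NADH was detected by diaphorase (0.133 mg/mL) converting 37 µM resazurin to fluorescent resorufin, read at 0 and 20 minutes. The preceding 5-minute room-temperature reaction used 2 nM LDHA, 0.2 mM sodium pyruvate and 0.06 mM NADH at pH 7.4.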
Nrf2 inh – Nrf2 qHTS screen for inhibitors | A549 ARE-Fluc reporter, luciferase luminescence, 18-24 h | Potency, µM (doses to about 46 µM), inactives show at the top dose activity change, negative = inhibition, hits mostly inhibitors | 360,000 compounds, 2.1% hits; note: potency is the fitted concentration of half-maximal effect; % is set by controls: 0 for no effect and ±100 for the full control effect; nearly all actives have a fitted effect of over 60% in size
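A549 ARE_Fluc cells, 5000/well, 5% FBS OPTI-MEM; compounds in dose-response, 18-24 h at 37 °C/5% CO2; CellTiter-Fluor viability read (Ex 405/Em 525), then BugLite luciferase luminescence = Nrf2 activity.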
Nrf2 ARE act – qHTS of Nrf2 Activators; AREc32 ARE-luciferase reporter (MCF7-derived line), luminescence, 24 h; Potency, µM (titrated, usually from 46.1 µM), inactives show at the top dose activation, hits mostly activators; 410,000 compounds, 0.31% hits; AID 624171, 2012; note: potency is the fitted concentration of half-maximal effect; % of control where 0% means no effect; nearly all actives have a fitted effect of over 65% in size
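Luminescent ARE reporter assay in AREc32_Fluc cells: overnight plating at 37 deg C, 24 hr compound incubation, Steady-Glo added, 30 min RT before reading.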
ALOX12 inh – Primary qHTS assay for inhibitors of human arachidonate 12S-lipoxygenase (ALOX12): Round 2. Polyunsaturated fatty acid lipoxygenase ALOX12 (Homo sapiens), P18054. purified 12hLO, xylenol orange hydroperoxide absorbance. Potency, µM (highest dose often 108 µM), without a hit: at the highest dose activity change, negative = inhibition, hits mostly inhibitors. 580,000 compounds, 1.1% hits. AID 1671190, 2021; note: potency is the fitted concentration of half-maximal effect; % is set by controls: 0 for no effect and ±100 for the full control effect
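Purified human 12hLO (150 nM final) in 25 mM Hepes, 0.01% Triton X-100, pH 7.0 was preincubated 15 min at room temperature with compound. Then 40 uM arachidonic acid was added, 30 min. Hydroperoxide was read by Fe-XO absorbance ratio 573/405 nm.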
ERG Ets-DNA blk – qHTS for Small Molecule Inhibitors of the ERG Ets/DNA interaction; fluorescence polarization, His-ERG Ets domain / labelled DNA; Potency, µM (doses to about 76.9 µM), without a hit: at the highest dose FP activity, negative = inhibition, usual class: inhibitors; 370,000 compounds, 0.028% hits; AID 624246, 2012; active = well fitted inhibition curve with a large enough effect in the polarisation, with a control signal flat; inconclusive = small, poorly fitted or top-dose-only effect, or effect the other way, or a change in a side signal; inactive = no such curve, though single readings can be large or run the other way; the % refers to the polarisation;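 note: polarization taken with two DNA probes labelled with fluorescein and Texas red; potency is the fitted concentration of half-maximal effect; % of control where 0% means no effect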
Target sequence (P11308 whole entry, looked up, the tested form may be a part): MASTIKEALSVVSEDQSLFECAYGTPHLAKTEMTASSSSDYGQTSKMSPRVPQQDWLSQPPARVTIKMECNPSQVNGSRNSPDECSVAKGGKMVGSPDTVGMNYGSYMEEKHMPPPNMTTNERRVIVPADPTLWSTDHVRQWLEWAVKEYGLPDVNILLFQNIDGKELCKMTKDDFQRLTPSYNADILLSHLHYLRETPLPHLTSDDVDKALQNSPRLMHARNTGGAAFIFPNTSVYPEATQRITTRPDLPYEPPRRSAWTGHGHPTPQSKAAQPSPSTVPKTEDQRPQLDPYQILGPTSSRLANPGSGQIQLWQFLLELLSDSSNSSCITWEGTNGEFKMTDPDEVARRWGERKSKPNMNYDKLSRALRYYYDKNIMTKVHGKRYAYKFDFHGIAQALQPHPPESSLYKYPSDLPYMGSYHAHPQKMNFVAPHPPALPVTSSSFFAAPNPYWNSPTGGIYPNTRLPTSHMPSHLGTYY
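His-tagged ERG Ets domain (1 uM in the protein solution; 300mM KCl, 50mM Tris-HCl, 1mM EDTA, 1mM DTT, pH 7.5) received compound, then a probe mix of 5 nM fluorescein-DNA and 100nM Texas-615-DNA. Fluorescence polarization was read for both dyes.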
An asterisk follows results filed as active; ? = inconclusive; · = not tested or not shown; [ ] = remark or other dose. Most compounds without a hit are left out; they make up all but 2.7% or so of the library. Unless noted, calls come from the whole dose curve; as a rule, active = well fitted curve in the direction sought with a large enough effect; inconclusive = small, poorly fitted or top-dose-only effect, or another doubt; inactive = no such curve, though single readings can be large; an effect the other way counts as inactive or inconclusive.

SMILES	A549 viability	LDHA block	Nrf2 inh	Nrf2 ARE act	ALOX12 inh	ERG Ets-DNA blk
Cn1c(=O)c2c(nc(CN3CCN(c4ccc(F)cc4)CC3)n2Cc2ccc(F)cc2)n(C)c1=O	·	2	·	·	?	·
CCOc1cc(/C=N\NC(=O)c2ccc(NC(=O)C(C)(C)C)cc2)ccc1OC(=O)c1ccc(C)cc1	-7%	-9	10µM*	-1%	-5%	6%
O=C(/C=C/c1ccc(F)cc1)NCCCCc1ccccc1	·	-15	·	·	7%	·
CCc1nc(NCc2ccncc2)c(C#N)c2c1CCCC2	·	3	·	·	5%	·
Cc1ccc(N=C2NN=C(c3cc(C)n(CC4CCCO4)c3C)CS2)cc1 (stereo not given)	·	-5	·	·	?	·
COc1ccccc1/C=C/C(=O)c1ccccc1	7%	-2	?	?	0%	2%
COc1cc2nc(-c3cc(F)ccc3O)nc(N[C@@H]3CNC[C@@H]3C(C)(C)O)c2cc1OC	·	·	·	·	2.4µM*	·
COc1cc2c(C#N)c(N3CCN(c4ccccc4OC)CC3)nc(N)c2c(N)n1	?	12	16µM*	0%	0%	-7%
O=[N+]([O-])c1cccnc1N1CCC(c2cc(-c3ccc(Cl)cc3Cl)n[nH]2)CC1	?	2	18µM*	-1%	?	2%
COc1cc(C=O)ccc1OCCCOc1ccccc1[N+](=O)[O-]	0%	-3	8%	4%	-15%	-4%
CCOC(=O)N1CCC(NC(=O)c2ccc3c(c2)N(Cc2ccc(F)cc2)CCS3)CC1	-13%	0	26µM*	-1%	-14%	-2%
Cc1ncc(CO)c(/C=N/NC(=S)Nc2ccc(F)cc2)c1O	-4%	1	?	-1%	40µM*	2%
Cc1ccccc1CC(=O)N1CCC2(CC1)NC(=O)N(c1cccc(F)c1)N2	·	·	·	·	2.8µM*	·
COc1cccc(-c2cc(C(F)(F)F)nc(-n3cc(Cl)cn3)n2)c1	1%	8	10µM*	0%	?	-5%
CN(Cc1ccccc1)C(=O)C1CCC(CNS(=O)(=O)c2cccc3cccnc23)CC1 (stereo not given)	1%	-9	16µM*	5%	-6%	1%
CC(Sc1nnc(-c2cccs2)n1-c1ccccc1)C(=O)Nc1ccc2c(c1)OCO2 (stereo not given)	·	10	·	·	-22%	·
CCOC(=O)c1ccccc1NC1c2ccccc2C(=O)N1C1CCN(C(=O)OCC)CC1 (stereo not given)	3%	-4	16µM*	4%	29%	-5%
Cc1ccc(C(=O)c2sc(Nc3ccc(Cl)cc3C)nc2N)cc1	·	-10	·	·	28µM*	·
Cc1cccc2cc3c(N)c(C(=O)N4CCOCC4)sc3nc12	1%	-7	6%	0%	25µM*	-1%
CC1=C(C(=O)OC2CCCCCCC2)C(c2cccc(O)c2)NC(=O)N1 (stereo not given)	-19%	1	26µM*	0%	?	2%
COc1ccc(CNC(=O)Cn2c(=O)c3cccn3c3ccccc32)cc1	0%	-9	12µM*	0%	-15%	-2%
Nc1cc(OC(=O)c2ccc(F)cc2)nn1S(=O)(=O)c1ccc(F)cc1	-5%	-6	?	-1%	-11%	-1%
CCCC(=O)NC1CCCc2c1cnn2-c1ccc(C)c(C)c1 (stereo not given)	0%	-1	-29%	4%	5%	9%
O=C(c1[nH]nc2c1CCc1ccccc1-2)N1CCN(Cc2ccc3c(c2)OCO3)CC1	-17%	0	15µM*	1%	·	1%
CCn1c(COc2ccc(Cl)cc2)nnc1SCC(=O)C(C)(C)C	·	2	·	·	13%	·
SMILES	A549 viability	LDHA block	Nrf2 inh	Nrf2 ARE act	ALOX12 inh	ERG Ets-DNA blk
CCOC(=O)c1c(C)oc2c1c(C=NC1CCS(=O)(=O)C1)c(O)c1ccccc12 (stereo not given)	-9%	23	-9%	0%	2%	·
S=c1[nH]nc(CSc2nc3ccccc3s2)n1Cc1ccccc1	-10%	-20	-28%	0%	?	-14%
CC(C)(C)c1ccc(C(=O)NC(=S)NNC(=O)c2cccs2)cc1	-17%	-3	?	3%	40µM*	-10%
CCOc1cc2c(c3c1C(c1ccccc1)N(S(=O)(=O)c1ccc(C)cc1)C3)C(=O)C=CC2=O (stereo not given)	·	8	·	?	1.1µM*	·
CCOc1ccc(-c2c(C(=O)N/N=C/c3cccs3)nnn2-c2nonc2N)cc1	1%	-5	12µM*	1%	0%	20%
O=C(NC1CCN(c2cc(-c3cccs3)[nH]n2)C1)c1cccc(Cl)c1 (stereo not given)	·	·	·	·	48%	·
COc1cc([N+](=O)[O-])c(OC)cc1SCc1n[nH]c(=S)n1-c1ccc(F)cc1	2%	1	18%	-1%	45µM*	11%
CCCCCCCCCCCCCCCC[n+]1cccc2ccccc21	-17%	-21	26µM*	-3%	?	-1%
COc1ccc(-c2cc(-c3ccco3)[nH]c(=O)c2C#N)cc1	0%	2	?	0%	40µM*	-7%
CCOc1ccc(N(CC)S(=O)(=O)N2CCCC(C(=O)Nc3ccc(OC)c(OC)c3)C2)cc1 (stereo not given)	12%	2	21µM*	1%	-7%	-1%
O=C(/C=C/c1cc(Br)ccc1F)OCC(=O)N1CCOCC1	-3%	-5	-2%	11µM*	?	-6%
O=C(CCc1ncc(-c2ccc(F)cc2F)o1)Nc1ccc(N2CCOCC2)cc1N1CCOCC1	·	17	·	·	?	·
Cc1ccc(N2C(=O)[C@@H]3[C@H](C2=O)C2CCCN2[C@@H]3C(=O)c2ccccc2)cc1 (stereo not given in full)	1%	2	10%	?	45µM*	-4%
O=C1NC[C@@H](Cc2cccc3ccccc23)N(CC2(c3ccccc3)CC2)C1=O	?	0	21µM*	4%	?	-3%
N#Cc1c(-c2cccs2)cc(-c2ccccn2)nc1N	1%	2	·	7.9µM*	10%	-2%
Cc1ccnc(NC(=S)NC(=O)/C=C/c2ccco2)c1	?	1	·	?	-23%	5%
O=C(CCc1nc(-c2ccc(Cl)cc2)no1)NC1CCCCC1	-10%	-5	?	0%	0%	0%
COc1ccc(C(=O)c2cc([N+](=O)[O-])ccc2N2CCCC2)cc1	?	-2	?	0%	-22%	-4%
O=c1c2c(n(Cc3cccnc3)n1CCc1ccccc1)CN(CC1CCOC1)CC2 (stereo not given)	·	·	·	·	-8%[176 µM]	·
Clc1ccc(-c2noc(CNc3ccc(Br)cc3)n2)cc1	·	-3	·	·	?	·
COCCn1cnnc1SCC(=O)c1cccc(OC)c1	·	5	·	·	?	·
CCOc1cccc2cc(-c3cc(=O)oc4cc(C)ccc34)oc12	·	2	·	·	?	·
O=C(/C=C/c1ccc(O)c(O)c1)NC(=O)c1ccccc1O	?	5	?	17%	40µM*	2%
CSc1ccc(CN(C)C(=O)CNC(=O)c2sc3ccccc3c2Cl)cc1	?	-8	10µM*	0%	0%	-4%
Nc1cc(-c2cccc(Br)c2)nn1Cc1ccccc1	-8%	2	2%	4%	-27%	-11%
COc1ccc(-c2cc(C(=O)NCC(C)C)c3c(C4CCCN4)nn(C)c3n2)cc1 (stereo not given)	·	·	·	·	14%[6.33 µM]	·
COc1ccc(OC)c(-c2cc(C3CCN(c4ncccc4[N+](=O)[O-])CC3)[nH]n2)c1	?	2	?	0%	0%	4%
